For assay [1], the target named is T1, Serine/threonine-protein kinase Nek9 (Homo sapiens) (UniProt Q8TD19).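 Further: each value is a mean percent inhibition of NEK9.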
T1 sequence (whole entry): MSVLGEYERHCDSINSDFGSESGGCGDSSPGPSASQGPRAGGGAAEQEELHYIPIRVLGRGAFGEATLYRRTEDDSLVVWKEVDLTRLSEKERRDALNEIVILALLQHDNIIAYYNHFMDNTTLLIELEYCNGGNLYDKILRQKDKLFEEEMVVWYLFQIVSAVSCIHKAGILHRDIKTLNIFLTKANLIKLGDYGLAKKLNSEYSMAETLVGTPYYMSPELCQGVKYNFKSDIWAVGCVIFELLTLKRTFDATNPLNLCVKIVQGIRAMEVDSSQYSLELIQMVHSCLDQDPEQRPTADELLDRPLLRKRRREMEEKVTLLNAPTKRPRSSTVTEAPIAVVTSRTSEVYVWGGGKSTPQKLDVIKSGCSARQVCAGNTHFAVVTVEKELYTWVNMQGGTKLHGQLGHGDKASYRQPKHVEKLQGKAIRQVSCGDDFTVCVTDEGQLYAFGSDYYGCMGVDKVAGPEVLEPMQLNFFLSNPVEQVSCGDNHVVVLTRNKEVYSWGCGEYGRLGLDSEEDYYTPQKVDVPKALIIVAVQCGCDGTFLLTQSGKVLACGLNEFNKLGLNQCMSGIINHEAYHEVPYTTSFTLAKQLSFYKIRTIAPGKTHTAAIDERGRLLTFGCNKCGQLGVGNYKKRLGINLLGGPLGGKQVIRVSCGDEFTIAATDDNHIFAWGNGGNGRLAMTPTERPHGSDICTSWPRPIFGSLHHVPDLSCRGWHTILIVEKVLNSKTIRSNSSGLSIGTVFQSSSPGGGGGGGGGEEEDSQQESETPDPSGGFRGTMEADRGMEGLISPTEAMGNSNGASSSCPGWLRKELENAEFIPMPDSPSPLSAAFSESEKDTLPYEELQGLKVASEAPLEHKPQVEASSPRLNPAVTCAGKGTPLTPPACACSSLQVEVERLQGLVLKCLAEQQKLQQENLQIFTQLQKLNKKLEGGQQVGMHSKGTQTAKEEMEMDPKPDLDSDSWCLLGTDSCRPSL
To be noted: at 1 µM.

Assay [2] deals with Serine/threonine-protein kinase PLK1 (Homo sapiens) (UniProt P53350). The settings on record: at 0.1 µM.
The target is the same in assay [3]. To be noted: at 1 µM.
Assay [4] concerns the target T2, Dual specificity protein kinase TTK (Homo sapiens) (UniProt P33981).
T2 sequence (whole entry): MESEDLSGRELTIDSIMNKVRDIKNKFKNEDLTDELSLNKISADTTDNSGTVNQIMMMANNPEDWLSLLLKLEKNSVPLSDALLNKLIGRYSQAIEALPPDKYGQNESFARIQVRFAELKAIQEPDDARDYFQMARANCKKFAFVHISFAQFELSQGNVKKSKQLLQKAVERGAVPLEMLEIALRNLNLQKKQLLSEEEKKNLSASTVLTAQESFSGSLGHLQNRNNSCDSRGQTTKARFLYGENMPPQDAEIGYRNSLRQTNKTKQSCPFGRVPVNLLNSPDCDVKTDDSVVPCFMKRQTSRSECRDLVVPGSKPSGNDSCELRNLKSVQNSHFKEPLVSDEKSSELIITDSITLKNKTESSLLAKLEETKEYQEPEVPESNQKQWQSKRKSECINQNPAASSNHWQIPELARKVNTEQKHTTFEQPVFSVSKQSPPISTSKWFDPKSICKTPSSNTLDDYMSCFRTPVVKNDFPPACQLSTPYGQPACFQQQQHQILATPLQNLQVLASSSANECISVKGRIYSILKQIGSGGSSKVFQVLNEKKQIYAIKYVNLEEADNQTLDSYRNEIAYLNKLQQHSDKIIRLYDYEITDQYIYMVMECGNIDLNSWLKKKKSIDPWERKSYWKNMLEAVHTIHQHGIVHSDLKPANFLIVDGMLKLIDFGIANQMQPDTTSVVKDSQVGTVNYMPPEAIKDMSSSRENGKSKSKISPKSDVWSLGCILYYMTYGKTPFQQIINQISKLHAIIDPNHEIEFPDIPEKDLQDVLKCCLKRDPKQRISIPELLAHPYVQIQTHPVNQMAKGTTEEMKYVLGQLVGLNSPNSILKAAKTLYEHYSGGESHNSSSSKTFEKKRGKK
The settings on record: at 0.1 µM.

For assay [5], the system named is T3, Receptor-type tyrosine-protein kinase FLT3 (Homo sapiens), P36888 [D835Y].
T3 sequence (whole entry): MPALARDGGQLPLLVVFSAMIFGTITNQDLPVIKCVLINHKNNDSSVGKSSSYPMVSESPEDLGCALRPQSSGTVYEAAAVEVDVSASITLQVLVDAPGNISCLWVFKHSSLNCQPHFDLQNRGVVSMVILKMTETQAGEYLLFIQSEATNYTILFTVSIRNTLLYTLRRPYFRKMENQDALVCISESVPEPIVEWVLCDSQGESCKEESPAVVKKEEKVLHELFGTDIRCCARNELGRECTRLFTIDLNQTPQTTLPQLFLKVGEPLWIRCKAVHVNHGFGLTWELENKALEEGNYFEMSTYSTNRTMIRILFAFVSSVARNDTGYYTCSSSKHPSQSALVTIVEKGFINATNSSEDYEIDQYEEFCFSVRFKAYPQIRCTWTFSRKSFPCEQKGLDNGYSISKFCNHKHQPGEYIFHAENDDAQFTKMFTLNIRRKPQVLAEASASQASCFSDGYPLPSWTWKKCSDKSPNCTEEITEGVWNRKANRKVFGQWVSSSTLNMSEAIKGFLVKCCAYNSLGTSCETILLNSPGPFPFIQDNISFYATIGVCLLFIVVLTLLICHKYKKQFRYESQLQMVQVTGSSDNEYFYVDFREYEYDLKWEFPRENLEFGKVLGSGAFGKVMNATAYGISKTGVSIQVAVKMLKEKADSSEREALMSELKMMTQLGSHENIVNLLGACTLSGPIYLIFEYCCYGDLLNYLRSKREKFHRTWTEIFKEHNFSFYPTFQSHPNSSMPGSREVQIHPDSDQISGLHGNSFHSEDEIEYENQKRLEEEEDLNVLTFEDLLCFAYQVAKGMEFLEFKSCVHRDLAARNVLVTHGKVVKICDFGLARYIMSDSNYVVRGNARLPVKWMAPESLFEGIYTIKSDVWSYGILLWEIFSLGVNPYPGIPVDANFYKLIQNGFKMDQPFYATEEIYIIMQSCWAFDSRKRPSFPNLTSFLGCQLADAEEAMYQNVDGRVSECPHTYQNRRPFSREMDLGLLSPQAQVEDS
To be noted: at 1 µM.

In assay [6] the target is Vascular endothelial growth factor receptor 3 (Homo sapiens) (UniProt P35916). To be noted: at 0.1 µM.
Vascular endothelial growth factor receptor 3 (Homo sapiens), sequence (P35916 whole entry): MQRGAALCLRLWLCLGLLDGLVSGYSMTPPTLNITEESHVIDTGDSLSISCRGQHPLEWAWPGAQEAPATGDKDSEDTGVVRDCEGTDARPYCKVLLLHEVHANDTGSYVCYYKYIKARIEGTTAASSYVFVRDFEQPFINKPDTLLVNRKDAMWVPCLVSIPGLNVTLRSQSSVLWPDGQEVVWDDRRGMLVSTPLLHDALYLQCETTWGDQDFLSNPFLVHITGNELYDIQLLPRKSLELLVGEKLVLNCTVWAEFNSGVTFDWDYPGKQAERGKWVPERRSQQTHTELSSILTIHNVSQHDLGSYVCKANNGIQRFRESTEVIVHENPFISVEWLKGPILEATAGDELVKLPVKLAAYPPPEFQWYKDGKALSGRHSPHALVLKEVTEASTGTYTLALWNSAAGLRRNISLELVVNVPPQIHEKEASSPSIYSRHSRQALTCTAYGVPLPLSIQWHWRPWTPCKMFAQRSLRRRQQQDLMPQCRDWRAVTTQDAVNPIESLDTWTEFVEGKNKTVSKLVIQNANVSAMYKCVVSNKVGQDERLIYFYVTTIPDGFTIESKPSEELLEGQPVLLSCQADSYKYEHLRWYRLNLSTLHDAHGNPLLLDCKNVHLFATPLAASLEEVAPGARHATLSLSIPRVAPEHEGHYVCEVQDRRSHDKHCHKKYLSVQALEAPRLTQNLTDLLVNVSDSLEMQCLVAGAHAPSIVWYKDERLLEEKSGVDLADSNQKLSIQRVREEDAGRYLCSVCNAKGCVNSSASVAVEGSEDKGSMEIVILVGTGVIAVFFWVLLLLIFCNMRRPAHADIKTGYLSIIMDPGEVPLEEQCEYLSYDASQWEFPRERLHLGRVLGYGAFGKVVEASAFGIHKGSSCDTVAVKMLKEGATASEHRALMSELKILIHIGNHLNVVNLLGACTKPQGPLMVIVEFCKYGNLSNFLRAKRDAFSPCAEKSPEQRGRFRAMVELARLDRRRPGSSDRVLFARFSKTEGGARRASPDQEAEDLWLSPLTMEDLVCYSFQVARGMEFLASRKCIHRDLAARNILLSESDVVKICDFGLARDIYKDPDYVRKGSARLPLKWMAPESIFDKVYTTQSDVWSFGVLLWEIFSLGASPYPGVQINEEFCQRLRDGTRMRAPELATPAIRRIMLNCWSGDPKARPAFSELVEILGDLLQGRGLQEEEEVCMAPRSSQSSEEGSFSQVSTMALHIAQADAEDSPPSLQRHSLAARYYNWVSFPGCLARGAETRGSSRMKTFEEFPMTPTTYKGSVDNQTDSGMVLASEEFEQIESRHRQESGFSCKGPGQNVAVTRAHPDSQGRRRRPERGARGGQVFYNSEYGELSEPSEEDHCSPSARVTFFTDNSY
Assay [7] shares this target. To be noted: at 1 µM.
Assay [8] has as its target Macrophage colony-stimulating factor 1 receptor (Homo sapiens) (UniProt P07333). The settings on record: at 0.1 µM.
The target is the same in assay [9]. The settings on record: at 1 µM.
Assay [10] concerns the target Tyrosine-protein kinase Fyn (Homo sapiens) (UniProt P06241). To be noted: at 0.1 µM.
The target is the same in assay [11]. To be noted: at 1 µM.
Assay [12] has as its target Tyrosine-protein kinase HCK (Homo sapiens) (UniProt P08631). The settings on record: at 0.1 µM.
Assay [13] has the same target. The settings on record: at 1 µM.
In assay [14] the target is Insulin-like growth factor 1 receptor (Homo sapiens) (UniProt P08069). The settings on record: at 0.1 µM.
Insulin-like growth factor 1 receptor (Homo sapiens), sequence (P08069 31-736 limits assumed): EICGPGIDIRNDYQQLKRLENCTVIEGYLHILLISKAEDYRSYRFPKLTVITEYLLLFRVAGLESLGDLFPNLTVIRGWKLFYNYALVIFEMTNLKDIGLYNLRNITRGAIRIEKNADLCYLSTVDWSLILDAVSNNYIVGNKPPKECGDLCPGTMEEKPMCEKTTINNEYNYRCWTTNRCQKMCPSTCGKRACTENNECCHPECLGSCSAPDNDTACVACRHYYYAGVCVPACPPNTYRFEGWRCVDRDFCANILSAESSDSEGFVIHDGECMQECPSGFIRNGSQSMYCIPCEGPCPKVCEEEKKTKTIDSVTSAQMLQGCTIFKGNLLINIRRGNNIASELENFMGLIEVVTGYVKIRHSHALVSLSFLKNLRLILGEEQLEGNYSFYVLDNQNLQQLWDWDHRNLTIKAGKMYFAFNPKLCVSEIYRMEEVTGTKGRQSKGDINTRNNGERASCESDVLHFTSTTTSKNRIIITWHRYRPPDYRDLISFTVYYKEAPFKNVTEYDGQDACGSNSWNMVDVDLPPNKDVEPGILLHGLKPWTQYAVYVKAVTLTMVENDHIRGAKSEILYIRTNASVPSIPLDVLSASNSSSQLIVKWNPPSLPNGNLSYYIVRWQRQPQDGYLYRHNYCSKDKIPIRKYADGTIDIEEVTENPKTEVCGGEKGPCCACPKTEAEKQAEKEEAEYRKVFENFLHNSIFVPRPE
Insulin-like growth factor 1 receptor (Homo sapiens), sequence (P08069 741-1367 limits assumed): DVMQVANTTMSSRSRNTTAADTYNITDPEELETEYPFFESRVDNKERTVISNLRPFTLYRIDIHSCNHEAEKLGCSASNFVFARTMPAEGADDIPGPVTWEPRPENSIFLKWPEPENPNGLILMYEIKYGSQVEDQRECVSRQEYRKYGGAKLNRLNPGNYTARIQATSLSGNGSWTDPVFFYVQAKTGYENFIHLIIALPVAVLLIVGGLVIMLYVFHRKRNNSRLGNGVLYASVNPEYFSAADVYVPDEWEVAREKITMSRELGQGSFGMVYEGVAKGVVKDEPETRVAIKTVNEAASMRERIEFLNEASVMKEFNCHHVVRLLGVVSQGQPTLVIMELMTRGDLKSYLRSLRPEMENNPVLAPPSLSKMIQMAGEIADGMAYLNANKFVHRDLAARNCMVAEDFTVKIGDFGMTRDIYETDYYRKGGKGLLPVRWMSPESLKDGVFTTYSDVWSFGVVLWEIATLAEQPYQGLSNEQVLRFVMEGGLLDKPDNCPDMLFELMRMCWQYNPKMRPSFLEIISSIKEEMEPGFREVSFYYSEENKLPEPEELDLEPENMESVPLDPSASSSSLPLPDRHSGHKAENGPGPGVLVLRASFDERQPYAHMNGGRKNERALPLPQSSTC
Assay [15] has the same target. To be noted: at 1 µM.
Assay [16] has as its target Insulin receptor (Homo sapiens) (UniProt P06213). To be noted: at 0.1 µM.
Assay [17] shares this target. To be noted: at 1 µM.
Assay [18] has as its target Insulin receptor-related protein (Homo sapiens) (UniProt P14616). To be noted: at 0.1 µM.
For assay [19] the target is unchanged. The settings on record: at 1 µM.
Assay [20] has as its target T4, Tyrosine-protein kinase ITK/TSK (Homo sapiens) (UniProt Q08881).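 Further: mean percent inhibition of ITK from the GSK PKIS screen.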
T4 sequence (whole entry): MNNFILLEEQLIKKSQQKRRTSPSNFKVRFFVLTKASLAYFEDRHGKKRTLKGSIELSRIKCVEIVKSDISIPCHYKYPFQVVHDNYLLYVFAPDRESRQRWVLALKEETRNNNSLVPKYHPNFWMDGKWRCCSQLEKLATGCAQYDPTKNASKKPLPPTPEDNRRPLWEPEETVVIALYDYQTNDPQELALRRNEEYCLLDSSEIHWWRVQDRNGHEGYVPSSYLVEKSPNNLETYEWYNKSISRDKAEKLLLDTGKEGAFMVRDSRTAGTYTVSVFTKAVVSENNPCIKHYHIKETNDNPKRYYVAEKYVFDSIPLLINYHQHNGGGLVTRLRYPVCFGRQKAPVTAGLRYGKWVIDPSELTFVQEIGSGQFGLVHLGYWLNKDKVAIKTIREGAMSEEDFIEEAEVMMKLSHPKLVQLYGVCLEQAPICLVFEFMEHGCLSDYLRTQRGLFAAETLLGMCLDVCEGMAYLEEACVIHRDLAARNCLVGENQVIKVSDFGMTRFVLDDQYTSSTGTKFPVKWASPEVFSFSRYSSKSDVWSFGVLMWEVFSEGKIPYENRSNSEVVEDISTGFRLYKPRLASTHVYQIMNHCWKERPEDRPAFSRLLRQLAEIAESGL
To be noted: at 0.1 µM.

Tyrosine-protein kinase HCK (Homo sapiens), sequence (P08631 2-526 limits assumed): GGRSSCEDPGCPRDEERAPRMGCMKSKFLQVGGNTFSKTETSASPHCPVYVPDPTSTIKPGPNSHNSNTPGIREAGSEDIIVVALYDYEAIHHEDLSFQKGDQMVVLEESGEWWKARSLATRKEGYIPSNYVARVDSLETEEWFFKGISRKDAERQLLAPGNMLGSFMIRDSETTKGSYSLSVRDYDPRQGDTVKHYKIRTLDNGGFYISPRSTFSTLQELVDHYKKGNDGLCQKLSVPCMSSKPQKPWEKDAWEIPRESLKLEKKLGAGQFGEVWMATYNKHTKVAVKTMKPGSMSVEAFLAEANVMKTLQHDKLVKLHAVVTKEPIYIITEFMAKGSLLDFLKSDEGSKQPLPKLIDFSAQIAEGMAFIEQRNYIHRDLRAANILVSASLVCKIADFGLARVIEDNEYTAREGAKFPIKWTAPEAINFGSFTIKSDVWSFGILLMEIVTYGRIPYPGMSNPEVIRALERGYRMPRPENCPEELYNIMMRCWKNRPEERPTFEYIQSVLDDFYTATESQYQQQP
Insulin receptor-related protein (Homo sapiens), sequence (P14616 27-742 limits assumed): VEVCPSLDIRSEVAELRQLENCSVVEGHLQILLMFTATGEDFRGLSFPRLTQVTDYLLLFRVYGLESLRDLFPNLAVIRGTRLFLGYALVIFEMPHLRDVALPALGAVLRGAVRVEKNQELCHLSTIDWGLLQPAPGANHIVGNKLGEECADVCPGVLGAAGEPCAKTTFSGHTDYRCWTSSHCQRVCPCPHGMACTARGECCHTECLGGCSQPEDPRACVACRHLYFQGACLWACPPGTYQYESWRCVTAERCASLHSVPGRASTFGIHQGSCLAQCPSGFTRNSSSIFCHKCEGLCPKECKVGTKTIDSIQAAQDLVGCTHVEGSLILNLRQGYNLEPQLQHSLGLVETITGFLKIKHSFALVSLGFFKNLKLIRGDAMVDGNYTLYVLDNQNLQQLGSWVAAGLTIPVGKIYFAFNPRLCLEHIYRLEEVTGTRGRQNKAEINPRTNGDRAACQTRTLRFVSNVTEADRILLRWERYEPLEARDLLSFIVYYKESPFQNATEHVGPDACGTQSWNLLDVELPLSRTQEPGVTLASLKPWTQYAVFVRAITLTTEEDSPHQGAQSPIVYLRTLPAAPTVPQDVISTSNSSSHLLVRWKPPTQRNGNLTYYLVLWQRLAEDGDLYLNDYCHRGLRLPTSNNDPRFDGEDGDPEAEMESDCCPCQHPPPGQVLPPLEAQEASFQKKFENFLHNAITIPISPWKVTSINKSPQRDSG
Insulin receptor-related protein (Homo sapiens), sequence (P14616 747-1297 limits assumed): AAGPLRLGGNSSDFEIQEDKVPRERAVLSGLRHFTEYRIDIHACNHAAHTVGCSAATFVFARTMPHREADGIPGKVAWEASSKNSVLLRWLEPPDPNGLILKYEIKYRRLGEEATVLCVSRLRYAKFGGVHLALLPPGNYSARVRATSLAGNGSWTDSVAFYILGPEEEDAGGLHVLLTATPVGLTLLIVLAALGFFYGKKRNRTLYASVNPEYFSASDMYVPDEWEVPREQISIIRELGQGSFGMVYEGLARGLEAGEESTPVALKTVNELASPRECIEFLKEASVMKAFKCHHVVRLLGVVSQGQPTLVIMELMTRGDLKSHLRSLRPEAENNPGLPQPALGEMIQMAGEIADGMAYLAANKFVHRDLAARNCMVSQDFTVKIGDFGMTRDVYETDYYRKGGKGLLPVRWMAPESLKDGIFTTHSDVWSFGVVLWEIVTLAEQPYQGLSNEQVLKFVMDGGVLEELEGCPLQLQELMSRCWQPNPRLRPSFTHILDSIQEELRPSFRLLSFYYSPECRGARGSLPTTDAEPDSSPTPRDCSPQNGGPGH
Tyrosine-protein kinase Fyn (Homo sapiens), sequence (P06241 2-537 limits assumed): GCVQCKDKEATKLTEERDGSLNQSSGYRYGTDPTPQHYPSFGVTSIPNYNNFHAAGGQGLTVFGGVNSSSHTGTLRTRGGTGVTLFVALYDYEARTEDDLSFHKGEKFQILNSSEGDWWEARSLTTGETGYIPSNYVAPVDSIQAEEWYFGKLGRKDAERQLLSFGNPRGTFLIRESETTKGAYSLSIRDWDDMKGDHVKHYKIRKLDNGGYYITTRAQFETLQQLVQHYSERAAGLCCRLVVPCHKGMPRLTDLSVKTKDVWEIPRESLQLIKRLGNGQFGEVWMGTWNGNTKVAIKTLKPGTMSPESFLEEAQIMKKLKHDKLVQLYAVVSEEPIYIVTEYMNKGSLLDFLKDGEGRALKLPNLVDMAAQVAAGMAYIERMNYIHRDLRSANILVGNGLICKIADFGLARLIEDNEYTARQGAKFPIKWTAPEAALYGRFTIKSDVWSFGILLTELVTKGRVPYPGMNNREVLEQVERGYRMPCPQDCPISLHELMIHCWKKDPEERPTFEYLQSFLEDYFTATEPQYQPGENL

By inhibition is commonly meant the relative decrease from the control value, in per cent. Turning to `CS(=O)(=O)CCNCc1ccc(-c2ccc3ncnc(Nc4ccc(OCc5cccc(C(F)(F)F)c5)cc4)c3c2)o1`, the inhibition in assay [1] was 2.96%; in assay [2] it was 5.06%; in assay [3], 6.5%; in assay [4], 7.15%; in assay [5], 1.14%; in assay [6], 8.65%. For the same molecule, the inhibition came to 15.4% in assay [7]; 3.92% in [8]; 9.05% in [9]; 2.75% in assay [10]; 0.05% in [11]; 9.32% in assay [12]. The inhibition in [13] is 11.7%; in assay [14] it was 18.2%; in [15], 11.6%; in assay [16], 11.2%; in assay [17], 3.04%; in [18] it was 1.51%. Also, the inhibition in assay [19] was found to be 3.38%; in [20], 1.71%.
In the case of `COC(=O)Nc1nc2cc(Oc3ccc(NC(=O)Nc4ccccc4)cc3)ccc2[nH]1`, the inhibition in assay [1] stood at 6.76%; in assay [2] it was 2.19%; in [3], 4.22%; in [4] it was 6.44%; in [5] it was 2.44%; in [6], 1.7%. Moreover, the inhibition in [7] is -0.36%; in assay [8], 11.4%; in assay [9] it was 21.8%; in [10], 0.67%; in assay [11], 4.68%; in [12], 2.26%. For the same molecule, the inhibition in [13] is 4.53%; in assay [14], 0.4%; in assay [15], -0.2%; in [16], 3.75%; in assay [17], 6.99%; in [18], 0.98%. Besides, the inhibition in assay [19] is 1.1%; in assay [20], -0.1%.
Turning to `COc1cc(N2CCN(C(C)C)CC2)ccc1Nc1nc(Nc2cccc(F)c2C(=O)O)c2cc[nH]c2n1`, the inhibition in assay [1] was found to be 4.56%; in assay [2], 6.28%; in [3], 29.6%; in assay [4] it was 62.3%; in assay [5] it was 12.6%; in [6], 2.54%. The inhibition was -0.47% in assay [7]; 2.82% in assay [8]; 2.24% in [9]; -0.12% in assay [10]; 0.99% in assay [11]; 4.6% in assay [12]. The inhibition in [13] was 9.23%; in assay [14] it was 65.7%; in assay [15], 89.8%; in [16], 82.6%; in assay [17], 95.5%; in assay [18], 22.1%. In addition, the inhibition in [19] turned out to be 82.3%; in assay [20], 1.35%.
Consider `Cc1cc(O)cc(C)c1/C=C/c1cncc(C(=O)OC(C)(C)C)c1`, for which the inhibition in assay [1] was 2.6%; in assay [2], 0.53%; in assay [3], 2.82%; in assay [4], 6.3%; in [5] it was 2.14%; in assay [6] it was 1.44%. For the same molecule, the inhibition in assay [7] worked out at 1.34%; in [8], 7.66%; in assay [9] it was 38.6%; in assay [10], 8.16%; in [11], 39.1%; in assay [12], 11.3%. Moreover, the inhibition in assay [13] was 51.5%; in assay [14], 4.61%; in assay [15] it was 2.33%; in assay [16], 3.02%; in [17], 4.74%; in assay [18], 2.54%. Also, the results for the inhibition in [19] and in assay [20] were 1.64% and 1.16%, respectively.

For the origin of these results see ChEMBL document CHEMBL1961873, “Compounds: GSK PKIS; Assays: Nanosyn kinase panel” (2012).
